Results on eight molecules are retold here after PubChem BioAssay (Tox21).

Assay [1] can be described thus: Nuclear factor erythroid 2-related factor 2/antioxidant responsive element (Nrf2/ARE) small molecule agonists: qHTS cell viability counter screen in human keratinocytes (AID 1919968; active = well fitted curve in the direction sought with a large enough effect in the repeat runs; an effect the other way counts as inactive or inconclusive; note: nearly all actives have a fitted effect of over 55% in size). In a few lines:
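CellTiter-Fluor fluorescence, read 1 h after reagent, gave viability in the same wells as the ARE-luciferase assay. KeratinoSens cells (1,500/well) had 23 h compound exposure at 37 C/5% CO2 following 5 h plating.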

Assay [2] is described as follows: Nuclear factor erythroid 2-related factor 2/antioxidant responsive element (Nrf2/ARE) small molecule agonists: luciferase reporter gene qHTS assay in human keratinocytes (AID 1919969; note: nearly all actives have a fitted effect of over 35% in size; note: potency is the fitted concentration of half-maximal effect). (In general: A reporter such as luciferase makes a cellular process visible.)
For assay [3], the target named is Gonadotropin-releasing hormone receptor (Homo sapiens) (UniProt P30968). Kind of assay: Human gonadotropin-releasing hormone receptor (GnRHR) small molecule agonists, calcium flux assay in GnRHR-HEK293 cells (AID 1920063). Note: nearly all actives have a fitted effect of over 35% in size. Note: potency is the fitted concentration of half-maximal effect. In a few lines:
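Agonist mode: compounds at 15 concentrations, in triplicate, went onto calcium dye-loaded GnRHR-HEK293 cells. Intracellular calcium was then followed as 480/540 nm fluorescence at 1 s intervals over 3 min.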

The target in assay [4] is KiSS-1 receptor (Homo sapiens) (UniProt Q969F8). As to the kind of experiment: Human kisspeptin (KISS1R) small molecule agonists, calcium flux assay in KISS1R-HEK293 cells (AID 1920064; active = well fitted curve in the direction sought with a large enough effect in the repeat runs; an effect the other way counts as inactive or inconclusive). In a few lines:
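Agonist mode: intracellular calcium rise tracked at 1 s intervals over 3 min (480/540 nm) immediately after compound addition to dye-loaded KISS1R-HEK293 stable cells. Each compound tested at 15 concentrations in triplicate.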
(In general: Calcium flux is commonly read through the fluorescence of an indicator in the cells.)

Assay [5] can be described thus: G protein-coupled receptor (GPCR) small molecule agonists, calcium flux assay: HEK293 wild type cell line counter screen (AID 1920065). In a few lines: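 Calcium flux counter screen: compound added in agonist mode at 15 concentrations in triplicate to dye-loaded parental HEK293 cells. Fluorescence (480/540) read kinetically for 3 min; ATP served as positive control.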

Assay [6] is described as follows: p53 small molecule agonists, cell-based qHTS assay with human liver microsomes: qHTS cell viability counter screen (AID 1963579). Note: nearly all actives have a fitted effect of over 45% in size. In a few lines:
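HLM-supplemented (0.5 mg/mL final) and NADPH-supplemented (0.5 mg/mL final) p53RE-bla cultures, 4,000 cells per well, were dosed with compounds in DMSO for 16 h at 37 C; luminescent ATP detection (CellTiter-Glo, 30 min, room temperature) quantified surviving cells.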

The nature of assay [7]: p53 small molecule agonists, cell-based qHTS assay with rat liver microsomes: qHTS cell viability counter screen (AID 1963580). Note: nearly all actives have a fitted effect of over 45% in size. In a few lines: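 Cytotoxicity counter screen: intracellular ATP measured by CellTiter-Glo luminescence in the same wells as the beta-lactamase reporter read, on HCT-116 p53RE-bla cells exposed 16 h at 37 C to compounds with rat liver microsomes and NADPH, each 0.5 mg/mL final.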
For orientation: qHTS replaces the single test concentration by a dilution series.

Assay [8] in a line: p53 small molecule agonists, cell-based qHTS assay: qHTS cell viability counter screen (AID 1963581). Note: nearly all actives have a fitted effect of over 45% in size. In a few lines: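 Counter screen read by CellTiter-Glo luminescence (ATP content, 30 min at room temperature), run in the same wells as the beta-lactamase reporter read. HCT-116 p53RE-bla cells saw compounds for 16 h at 37 C.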
Assay [9] addresses 5-hydroxytryptamine receptor 2A (Homo sapiens) (UniProt P28223). Kind of assay: 5-hydroxytryptamine receptor 2A (HTR2A) small molecule antagonists, cell-based qHTS assay (AID 1963586). Note: nearly all actives have a fitted effect of over 45% in size. In a few lines:
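CHO cells stably expressing human HTR2A were plated for 18 h at 37 C, then loaded with calcium dye for 1 h. Compounds were preincubated 5 min at room temperature before DOI (4 nM solution) was added. Kinetic fluorescence was read for 3 min.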

The target is the same in assay [10]. As to the kind of experiment: 5-hydroxytryptamine receptor 2A (HTR2A) small molecule agonists, cell-based qHTS assay (AID 1963587). Note: nearly all actives have a fitted effect of over 30% in size. In a few lines: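 CHO cells stably expressing human HTR2A, plated 18 h, loaded with calcium dye 1 h at 37 C. Agonist mode: compounds added and intracellular calcium fluorescence recorded kinetically for 2 min at 1 sec intervals.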

Assay [11] has as its target Muscarinic acetylcholine receptor M1 (Homo sapiens) (UniProt P11229). Kind of assay: Cholinergic receptor muscarinic 1 (CHRM1) small molecule antagonists, cell-based qHTS assay (AID 1963588). Note: nearly all actives have a fitted effect of over 40% in size. In a few lines: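 Compounds were tested at 15 concentrations in three independent runs. Dye-loaded CHRM1-CHO cells were exposed 5 min at room temperature before stimulation by acetylcholine added at 50nM. Intracellular calcium was read kinetically on FDSS for 3 min.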

The target is the same in assay [12]. Kind of assay: Cholinergic receptor muscarinic 1 (CHRM1) small molecule agonists, cell-based qHTS assay (AID 1963589). Note: nearly all actives have a fitted effect of over 35% in size. In a few lines: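 Agonist-mode calcium-flux screen: compounds at 15 concentrations, three independent runs, were pin-transferred onto dye-loaded human CHRM1-CHO cells. Fluorescence was then recorded kinetically every second over minutes.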
Assay [13] addresses Beta-2 adrenergic receptor (Homo sapiens) (UniProt P07550). Kind of assay: Adrenergic beta2 receptor (ADRB2) small molecule antagonists, cell-based qHTS assay (AID 1963592). Note: series mostly up to about 92 µM; nearly all actives have a fitted effect of over 50% in size. In a few lines: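 Assay format: CHO-ADRB2 cells, 18-20hr seeding at 37C/5% CO2, then compound plus 1nM isoproterenol agonist mix for 0.5hr RT. Homogeneous time-resolved fluorescence cAMP detection after 1hr, expressed as 665/615 nm ratio.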

Assay [14] has the same target. As to the kind of experiment: Adrenergic beta2 receptor (ADRB2) small molecule agonists, cell-based qHTS assay (AID 1963593).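 Note: CHO cells stably overexpressing human ADRB2.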 In a few lines: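 CHO cells stably over-expressing ADRB2 were plated overnight at 37C, then dosed with compounds plus a stimulation mix containing 100uM IBMX and 25uM Ro-20-1724 for 0.5hr at room temperature. cAMP was measured by HTRF competition, 1hr.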

For assay [15], the target named is D(2) dopamine receptor (Homo sapiens) (UniProt P14416). Kind of assay: Dopamine D2 receptor (DRD2) small molecule agonists, cell-based qHTS assay (AID 1963594). Note: nearly all actives have a fitted effect of over 35% in size. Note: potency is the fitted concentration of half-maximal effect. In a few lines: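 HEK293 cells stably expressing human DRD2, pre-treated with PDE inhibitor Ro20-1724 (0.1 mM final) and compound 10 min at room temperature, then stimulated with NKH477 (200nM […]) for 30 min. cAMP read by HTRF (665/620 nm).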

Assay [16] shares this target. As to the kind of experiment: Dopamine D2 receptor (DRD2) small molecule antagonists, cell-based qHTS assay (AID 1963595; active = well fitted inhibition curve with a large enough effect in the signal ratio in the repeat runs, with a control signal flat; the % refers to the signal ratio). In a few lines:
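Readout: HTRF cAMP, cAMP-d2 competing with cellular cAMP for anti-cAMP cryptate, read after 1 h. Cells: DRD2-HEK293. Conditions: 0.1 mM Ro20-1724, 12 nM quinpirole, 200 nM NKH477, 30 min RT.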

The nature of assay [17]: cAMP Responsive Elements (CRE) small molecule agonists, cell-based qHTS assay (AID 1963590). In a few lines:
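Agonist mode: compound added to CRE-bla HEK 293T cells (2,000/well, 18 h after plating) for 3 h at 37 C/5% CO2. Reporter activity detected via FRET beta-lactamase substrate, 2 h room-temperature loading.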

A short description of assay [18]: cAMP Responsive Elements (CRE) small molecule antagonists, cell-based qHTS assay (AID 1963591; active = well fitted inhibition curve with a large enough effect in the signal ratio in the repeat runs, not every such curve was filed as active; the % refers to the signal ratio). In a few lines: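 Antagonist mode: compounds are added alongside the adenylyl cyclase activator NKH477 (0.25 uM final) to CRE-bla HEK293T cells for 3 h. LiveBLAzer FRET substrate, 2 h at room temperature, reports bla expression.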

Structures are written as SMILES. Where “and” joins values, the source holds several entries; their conditions need not be identical. Equal entries are not always repeated. Records with an inconclusive call do not appear. Calls of active or inactive are those of the source. Unless noted, calls come from the whole dose curve.

Beta-2 adrenergic receptor (Homo sapiens), sequence (P07550 whole entry, looked up): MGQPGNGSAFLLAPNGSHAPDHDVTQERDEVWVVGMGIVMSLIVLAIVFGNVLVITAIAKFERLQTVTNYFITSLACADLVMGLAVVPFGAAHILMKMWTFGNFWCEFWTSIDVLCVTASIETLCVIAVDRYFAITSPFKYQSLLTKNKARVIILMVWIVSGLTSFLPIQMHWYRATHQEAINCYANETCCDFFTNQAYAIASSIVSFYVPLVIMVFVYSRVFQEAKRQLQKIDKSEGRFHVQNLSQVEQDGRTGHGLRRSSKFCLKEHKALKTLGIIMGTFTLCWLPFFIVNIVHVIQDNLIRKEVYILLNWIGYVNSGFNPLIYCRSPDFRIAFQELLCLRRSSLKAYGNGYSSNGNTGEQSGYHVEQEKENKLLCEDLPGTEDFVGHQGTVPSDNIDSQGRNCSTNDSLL
5-hydroxytryptamine receptor 2A (Homo sapiens), sequence (P28223 whole entry, looked up): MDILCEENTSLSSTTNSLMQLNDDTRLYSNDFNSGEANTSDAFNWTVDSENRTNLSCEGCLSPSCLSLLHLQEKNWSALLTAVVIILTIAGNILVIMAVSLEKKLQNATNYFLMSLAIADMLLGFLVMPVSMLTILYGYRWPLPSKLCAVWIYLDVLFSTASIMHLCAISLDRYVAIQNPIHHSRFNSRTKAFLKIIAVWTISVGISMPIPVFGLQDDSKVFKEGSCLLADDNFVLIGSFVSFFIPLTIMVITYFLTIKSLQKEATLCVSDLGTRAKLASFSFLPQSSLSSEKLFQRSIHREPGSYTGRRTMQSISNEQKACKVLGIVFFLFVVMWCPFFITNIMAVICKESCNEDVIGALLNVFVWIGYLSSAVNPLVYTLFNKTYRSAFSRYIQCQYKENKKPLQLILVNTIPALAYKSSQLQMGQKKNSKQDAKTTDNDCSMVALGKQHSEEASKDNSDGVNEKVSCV
KiSS-1 receptor (Homo sapiens), sequence (Q969F8 whole entry, looked up): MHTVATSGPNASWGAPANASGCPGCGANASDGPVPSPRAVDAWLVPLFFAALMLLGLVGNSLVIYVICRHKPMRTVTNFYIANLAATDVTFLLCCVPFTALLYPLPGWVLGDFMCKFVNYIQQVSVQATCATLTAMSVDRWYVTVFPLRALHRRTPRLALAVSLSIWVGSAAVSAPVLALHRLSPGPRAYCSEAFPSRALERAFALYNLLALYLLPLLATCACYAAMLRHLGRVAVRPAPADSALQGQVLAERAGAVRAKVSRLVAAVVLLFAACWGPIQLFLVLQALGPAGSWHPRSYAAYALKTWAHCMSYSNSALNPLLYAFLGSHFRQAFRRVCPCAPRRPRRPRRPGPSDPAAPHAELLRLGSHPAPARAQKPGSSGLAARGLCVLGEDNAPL
D(2) dopamine receptor (Homo sapiens), sequence (P14416 whole entry, looked up): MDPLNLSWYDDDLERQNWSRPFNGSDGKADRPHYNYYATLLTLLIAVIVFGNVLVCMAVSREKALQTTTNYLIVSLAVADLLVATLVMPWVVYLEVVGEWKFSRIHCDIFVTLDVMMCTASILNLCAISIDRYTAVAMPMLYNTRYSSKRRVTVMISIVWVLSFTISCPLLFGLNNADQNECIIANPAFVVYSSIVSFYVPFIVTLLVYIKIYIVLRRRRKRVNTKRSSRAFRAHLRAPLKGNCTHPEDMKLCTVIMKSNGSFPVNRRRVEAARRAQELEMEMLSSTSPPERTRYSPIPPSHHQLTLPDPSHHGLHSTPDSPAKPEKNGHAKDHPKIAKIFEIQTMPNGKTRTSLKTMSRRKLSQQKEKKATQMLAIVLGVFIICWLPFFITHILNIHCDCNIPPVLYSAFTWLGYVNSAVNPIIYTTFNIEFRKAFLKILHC
Gonadotropin-releasing hormone receptor (Homo sapiens), sequence (P30968 whole entry, looked up): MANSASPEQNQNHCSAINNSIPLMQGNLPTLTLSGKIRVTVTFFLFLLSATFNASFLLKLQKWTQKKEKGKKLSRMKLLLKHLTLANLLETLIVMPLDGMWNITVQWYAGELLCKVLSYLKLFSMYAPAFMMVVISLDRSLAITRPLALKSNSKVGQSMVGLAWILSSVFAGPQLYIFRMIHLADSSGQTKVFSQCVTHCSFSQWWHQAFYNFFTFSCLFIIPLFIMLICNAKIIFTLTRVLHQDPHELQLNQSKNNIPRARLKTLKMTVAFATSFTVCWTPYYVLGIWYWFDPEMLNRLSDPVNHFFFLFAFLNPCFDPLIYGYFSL
Muscarinic acetylcholine receptor M1 (Homo sapiens), sequence (P11229 whole entry, looked up): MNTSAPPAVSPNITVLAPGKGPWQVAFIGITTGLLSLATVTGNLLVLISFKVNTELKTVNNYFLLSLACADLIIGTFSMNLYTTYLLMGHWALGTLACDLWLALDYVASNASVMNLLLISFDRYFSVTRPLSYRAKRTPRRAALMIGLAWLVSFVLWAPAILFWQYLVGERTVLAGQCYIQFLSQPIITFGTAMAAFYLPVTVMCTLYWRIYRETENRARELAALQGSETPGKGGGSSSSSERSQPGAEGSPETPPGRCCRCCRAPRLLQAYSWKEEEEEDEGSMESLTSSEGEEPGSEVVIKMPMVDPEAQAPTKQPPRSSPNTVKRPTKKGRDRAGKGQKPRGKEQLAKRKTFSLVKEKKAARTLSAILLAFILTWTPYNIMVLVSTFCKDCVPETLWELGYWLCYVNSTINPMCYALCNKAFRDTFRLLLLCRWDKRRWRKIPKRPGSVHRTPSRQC

Regarding `c1cc(C(c2ccc(OCC3CO3)cc2)C(c2ccc(OCC3CO3)cc2)c2ccc(OCC3CO3)cc2)ccc1OCC1CO1` (centres undefined), the Potency entry in assay [1], in assay [3], in assay [4], in assay [5], in [6] and in assay [7] was “inactive” throughout. Moreover, the Potency entry in assay [8], in assay [9], in assay [10], in assay [11], in assay [12] and in assay [13] was “inactive” throughout. Further, the Potency entry in assay [14], in assay [15] and in assay [16] was “inactive” in each case. Moreover, in [2], the Potency is 22.5 µM (active) and 21.7 µM (active).
For the molecule `Cc1cccc(Nc2ccccc2C(=O)O)c1C`, the Potency entry in [1], in [2], in assay [3], in assay [4], in assay [5] and in assay [6] was “inactive” throughout. In addition, the Potency result in assay [7], in assay [8], in [13], in assay [14] and in assay [16] was “inactive” throughout.
`C=C[C@H]1CN2CC[C@H]1C[C@H]2[C@H](O)c1ccnc2ccc(OC)cc12`: the Potency result in [1], in assay [2], in assay [3], in assay [4], in assay [5] and in assay [6] was “inactive” in each case. In addition, the Potency result in assay [7], in [8], in assay [9], in [11], in [12] and in assay [17] was “inactive” throughout. For the same molecule, the Potency result in [18], in [13], in assay [15] and in [16] was “inactive” each time.
For the molecule `NC[C@H](O)c1ccc(O)c(O)c1`, the Potency result in assay [1], in assay [2], in assay [4], in assay [5], in [6] and in [7] was “inactive” in each case. Moreover, the Potency entry in assay [8], in assay [9], in assay [10], in assay [11], in assay [12] and in assay [18] was “inactive” in each case. For the same molecule, the Potency in assay [3] is 19 µM (active); in assay [15], 16.6 µM (active).
With `C=C1C[C@]23C[C@@]1(O)CC[C@H]2[C@@]12C=C[C@H](O)[C@@](C)(C(=O)O1)[C@H]2[C@@H]3C(=O)O`, the Potency result in assay [1], in [2], in assay [3], in assay [4], in assay [5] and in assay [6] was “inactive” each time. The Potency result in assay [7], in [8], in assay [9], in assay [10], in assay [11] and in assay [12] was “inactive” in each case. Moreover, the Potency result in assay [17], in assay [18], in assay [15] and in assay [16] was “inactive” in each case.
Regarding `CC(C)(N=C=O)c1cccc(C(C)(C)N=C=O)c1`, the Potency result in assay [1], in assay [2], in assay [3], in [4], in assay [5] and in [6] was “inactive” throughout. Also, the Potency result in assay [7], in assay [8], in assay [9], in [10], in assay [11] and in assay [12] was “inactive” each time. Also, the Potency entry in [17], in [18], in [13] and in [16] was “inactive” each time.
On to `CN(C)/N=N/c1nc[nH]c1C(N)=O`, for which the Potency result in assay [1], in [2], in assay [3], in assay [4], in assay [5] and in assay [6] was “inactive” in each case. The Potency entry in [7], in assay [8], in [17], in assay [18], in assay [13] and in assay [14] was “inactive” throughout. In addition, the Potency entry in assay [15] and in [16] was “inactive” each time.
`O=C(O)CCCCCCCCCCC(=O)O`: the Potency result in assay [1], in assay [2], in [3], in assay [4], in [5] and in [6] was “inactive” throughout. The Potency result in assay [7], in assay [8], in [9], in assay [10], in assay [11] and in [12] was “inactive” throughout. Moreover, the Potency result in assay [13], in assay [14], in [15] and in assay [16] was “inactive” in each case.
